Experimental findings from ChEMBL document CHEMBL1961873, “Compounds: GSK PKIS; Assays: Nanosyn kinase panel” (2012) are described below.

Experiment [1] has as its target High affinity nerve growth factor receptor (Homo sapiens) (UniProt P04629). As to conditions: at 1 µM.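 Further: each value is the mean percent inhibition of TRKA.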
The target of experiment [2] is BDNF/NT-3 growth factors receptor (Homo sapiens) (UniProt Q16620). To be noted: at 0.1 µM.
The target is the same in experiment [3]. As to conditions: at 1 µM.
Experiment [4] has as its target NT-3 growth factor receptor (Homo sapiens) (UniProt Q16288). As to conditions: at 0.1 µM.
The target is the same in experiment [5]. As to conditions: at 1 µM.
Experiment [6] addresses T1, Tyrosine-protein kinase TXK (Homo sapiens) (UniProt P42681).
T1 sequence (whole entry): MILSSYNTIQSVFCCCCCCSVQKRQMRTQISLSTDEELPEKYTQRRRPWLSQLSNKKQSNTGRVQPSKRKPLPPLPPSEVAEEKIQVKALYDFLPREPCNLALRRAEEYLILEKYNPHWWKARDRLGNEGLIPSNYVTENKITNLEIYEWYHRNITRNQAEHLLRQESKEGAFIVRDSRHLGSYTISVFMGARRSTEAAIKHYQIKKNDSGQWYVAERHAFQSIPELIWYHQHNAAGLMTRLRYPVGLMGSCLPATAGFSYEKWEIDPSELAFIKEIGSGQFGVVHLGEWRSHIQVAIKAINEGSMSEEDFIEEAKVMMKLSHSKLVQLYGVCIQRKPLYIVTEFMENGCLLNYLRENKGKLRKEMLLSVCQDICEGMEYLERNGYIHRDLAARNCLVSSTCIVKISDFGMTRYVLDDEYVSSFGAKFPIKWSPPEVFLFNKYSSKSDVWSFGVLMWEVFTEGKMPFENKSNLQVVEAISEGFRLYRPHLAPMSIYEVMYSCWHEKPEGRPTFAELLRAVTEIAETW
To be noted: at 0.1 µM.

The target of experiment [7] is T1, Tyrosine-protein kinase TXK (Homo sapiens). As to conditions: at 1 µM.
Experiment [8] addresses Non-receptor tyrosine-protein kinase TYK2 (Homo sapiens) (UniProt P29597). To be noted: at 0.1 µM.
For experiment [9], the target named is T2, Dual specificity protein kinase TTK (Homo sapiens) (UniProt P33981).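 Further: reported figures are mean TTK inhibition at 1 µM.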
T2 sequence (whole entry): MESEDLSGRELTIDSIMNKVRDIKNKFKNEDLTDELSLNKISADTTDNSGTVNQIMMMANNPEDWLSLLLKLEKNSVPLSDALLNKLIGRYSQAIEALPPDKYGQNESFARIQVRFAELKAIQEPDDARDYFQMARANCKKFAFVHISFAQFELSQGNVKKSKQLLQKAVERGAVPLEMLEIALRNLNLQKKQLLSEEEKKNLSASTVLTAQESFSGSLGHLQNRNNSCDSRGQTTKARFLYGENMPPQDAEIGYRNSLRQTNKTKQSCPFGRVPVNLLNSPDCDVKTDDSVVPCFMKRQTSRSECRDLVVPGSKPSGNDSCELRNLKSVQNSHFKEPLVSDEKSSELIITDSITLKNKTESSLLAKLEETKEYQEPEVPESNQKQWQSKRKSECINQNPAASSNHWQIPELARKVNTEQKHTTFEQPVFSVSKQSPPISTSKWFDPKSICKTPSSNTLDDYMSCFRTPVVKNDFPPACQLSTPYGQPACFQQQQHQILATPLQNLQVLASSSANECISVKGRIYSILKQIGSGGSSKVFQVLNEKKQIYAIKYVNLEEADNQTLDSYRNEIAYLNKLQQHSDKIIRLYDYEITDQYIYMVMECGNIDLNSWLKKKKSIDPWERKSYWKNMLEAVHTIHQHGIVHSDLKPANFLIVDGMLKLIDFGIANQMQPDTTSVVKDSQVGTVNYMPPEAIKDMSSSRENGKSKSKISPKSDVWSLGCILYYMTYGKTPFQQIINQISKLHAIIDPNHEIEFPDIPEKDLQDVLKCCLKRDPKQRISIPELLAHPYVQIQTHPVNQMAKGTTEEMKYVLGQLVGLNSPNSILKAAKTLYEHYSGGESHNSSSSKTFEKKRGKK
As to conditions: at 1 µM.

Experiment [10] addresses T3, Aurora kinase A (Homo sapiens) (UniProt O14965).
T3 sequence (whole entry): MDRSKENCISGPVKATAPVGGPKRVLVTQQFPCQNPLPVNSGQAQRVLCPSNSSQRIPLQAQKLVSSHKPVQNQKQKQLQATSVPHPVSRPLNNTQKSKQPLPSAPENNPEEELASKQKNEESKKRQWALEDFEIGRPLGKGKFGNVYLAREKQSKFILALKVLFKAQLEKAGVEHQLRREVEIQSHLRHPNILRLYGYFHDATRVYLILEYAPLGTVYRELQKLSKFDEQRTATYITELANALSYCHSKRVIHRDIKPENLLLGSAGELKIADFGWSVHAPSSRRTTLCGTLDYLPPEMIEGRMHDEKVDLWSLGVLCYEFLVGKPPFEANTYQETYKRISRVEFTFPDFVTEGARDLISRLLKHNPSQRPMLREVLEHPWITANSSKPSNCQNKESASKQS
As to conditions: at 0.1 µM.

The target in experiment [11] is T3, Aurora kinase A (Homo sapiens). As to conditions: at 1 µM.
The target in experiment [12] is Aurora kinase B (Homo sapiens) (UniProt Q96GD4). To be noted: at 0.1 µM.
Aurora kinase B (Homo sapiens), sequence (Q96GD4 whole entry): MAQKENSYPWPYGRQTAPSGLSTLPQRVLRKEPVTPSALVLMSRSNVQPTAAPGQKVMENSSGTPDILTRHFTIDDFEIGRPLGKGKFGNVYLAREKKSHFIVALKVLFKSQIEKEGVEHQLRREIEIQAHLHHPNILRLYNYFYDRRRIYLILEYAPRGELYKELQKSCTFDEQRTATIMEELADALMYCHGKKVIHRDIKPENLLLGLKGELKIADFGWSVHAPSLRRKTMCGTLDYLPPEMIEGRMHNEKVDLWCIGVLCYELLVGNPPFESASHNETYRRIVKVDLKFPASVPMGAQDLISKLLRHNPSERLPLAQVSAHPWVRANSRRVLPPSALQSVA
Experiment [13] shares this target. To be noted: at 1 µM.
Experiment [14] deals with T4, Aurora kinase C (Homo sapiens) (UniProt Q9UQB9).
T4 sequence (whole entry): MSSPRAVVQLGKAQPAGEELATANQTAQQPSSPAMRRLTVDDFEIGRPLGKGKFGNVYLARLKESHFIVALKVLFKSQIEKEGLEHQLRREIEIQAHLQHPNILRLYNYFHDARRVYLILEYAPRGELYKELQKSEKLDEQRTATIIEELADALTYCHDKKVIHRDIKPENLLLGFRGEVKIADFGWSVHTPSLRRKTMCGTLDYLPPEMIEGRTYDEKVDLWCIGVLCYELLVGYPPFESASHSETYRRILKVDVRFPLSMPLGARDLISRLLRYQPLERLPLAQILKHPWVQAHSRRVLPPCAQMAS
To be noted: at 0.1 µM.

Experiment [15] deals with T4, Aurora kinase C (Homo sapiens). To be noted: at 1 µM.
For experiment [16], the target named is Serine/threonine-protein kinase 10 (Homo sapiens) (UniProt O94804). To be noted: at 0.1 µM.
Serine/threonine-protein kinase 10 (Homo sapiens), sequence (O94804 whole entry, looked up): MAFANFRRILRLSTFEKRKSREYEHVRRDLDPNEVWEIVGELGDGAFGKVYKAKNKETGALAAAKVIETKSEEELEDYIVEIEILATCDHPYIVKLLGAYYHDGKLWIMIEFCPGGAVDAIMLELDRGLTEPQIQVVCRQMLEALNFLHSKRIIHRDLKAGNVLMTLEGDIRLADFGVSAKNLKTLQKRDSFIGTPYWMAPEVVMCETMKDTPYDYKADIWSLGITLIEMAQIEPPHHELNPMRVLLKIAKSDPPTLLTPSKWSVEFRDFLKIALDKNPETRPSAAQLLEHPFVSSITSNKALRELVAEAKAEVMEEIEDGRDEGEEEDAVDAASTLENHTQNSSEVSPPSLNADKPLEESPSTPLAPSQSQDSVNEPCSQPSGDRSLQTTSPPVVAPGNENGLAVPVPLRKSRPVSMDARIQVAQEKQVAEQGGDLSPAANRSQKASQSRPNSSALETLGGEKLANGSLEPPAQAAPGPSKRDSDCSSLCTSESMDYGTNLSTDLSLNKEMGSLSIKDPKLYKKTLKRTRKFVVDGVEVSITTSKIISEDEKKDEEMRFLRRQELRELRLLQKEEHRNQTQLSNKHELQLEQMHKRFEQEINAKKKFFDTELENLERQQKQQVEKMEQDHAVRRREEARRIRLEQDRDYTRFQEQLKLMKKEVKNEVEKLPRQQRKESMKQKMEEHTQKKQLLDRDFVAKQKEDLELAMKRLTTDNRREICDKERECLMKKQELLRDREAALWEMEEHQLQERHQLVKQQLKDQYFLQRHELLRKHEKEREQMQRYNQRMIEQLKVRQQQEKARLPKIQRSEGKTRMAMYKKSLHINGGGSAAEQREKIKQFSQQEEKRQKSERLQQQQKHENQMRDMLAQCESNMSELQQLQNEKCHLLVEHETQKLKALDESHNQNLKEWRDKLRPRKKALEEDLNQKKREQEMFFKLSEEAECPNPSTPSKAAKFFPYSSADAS
The target is the same in experiment [17]. As to conditions: at 1 µM.
For experiment [18], the target named is T5, Mitogen-activated protein kinase kinase kinase kinase 2 (Homo sapiens) (UniProt Q12851).
T5 sequence (whole entry): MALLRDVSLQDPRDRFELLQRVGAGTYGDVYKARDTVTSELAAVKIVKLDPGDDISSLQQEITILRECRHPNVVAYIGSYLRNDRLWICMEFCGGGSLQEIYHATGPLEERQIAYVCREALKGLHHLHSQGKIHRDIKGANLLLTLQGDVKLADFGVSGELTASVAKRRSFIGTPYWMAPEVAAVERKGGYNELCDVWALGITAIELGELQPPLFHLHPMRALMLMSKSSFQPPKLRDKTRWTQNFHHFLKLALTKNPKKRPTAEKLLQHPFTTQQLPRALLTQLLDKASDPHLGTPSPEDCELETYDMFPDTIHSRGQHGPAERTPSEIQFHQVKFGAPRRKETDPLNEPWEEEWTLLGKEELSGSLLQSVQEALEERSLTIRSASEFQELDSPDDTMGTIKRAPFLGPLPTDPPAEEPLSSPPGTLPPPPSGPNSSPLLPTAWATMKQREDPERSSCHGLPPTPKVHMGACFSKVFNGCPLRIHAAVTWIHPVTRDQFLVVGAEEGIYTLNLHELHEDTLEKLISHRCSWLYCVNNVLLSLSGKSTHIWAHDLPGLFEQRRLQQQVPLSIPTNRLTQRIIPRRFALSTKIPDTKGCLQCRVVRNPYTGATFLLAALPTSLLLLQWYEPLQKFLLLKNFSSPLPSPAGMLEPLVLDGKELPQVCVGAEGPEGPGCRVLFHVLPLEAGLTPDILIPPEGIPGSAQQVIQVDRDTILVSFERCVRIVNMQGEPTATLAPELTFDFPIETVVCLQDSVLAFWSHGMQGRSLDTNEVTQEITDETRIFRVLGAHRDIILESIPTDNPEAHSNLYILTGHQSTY
To be noted: at 0.1 µM.

For experiment [19], the target named is T5, Mitogen-activated protein kinase kinase kinase kinase 2 (Homo sapiens). To be noted: at 1 µM.
Experiment [20] concerns the target Mitogen-activated protein kinase kinase kinase kinase 4 (Homo sapiens) (UniProt O95819). As to conditions: at 0.1 µM.

Structures are written as SMILES.

Mitogen-activated protein kinase kinase kinase kinase 4 (Homo sapiens), sequence (O95819 2-1239 limits assumed): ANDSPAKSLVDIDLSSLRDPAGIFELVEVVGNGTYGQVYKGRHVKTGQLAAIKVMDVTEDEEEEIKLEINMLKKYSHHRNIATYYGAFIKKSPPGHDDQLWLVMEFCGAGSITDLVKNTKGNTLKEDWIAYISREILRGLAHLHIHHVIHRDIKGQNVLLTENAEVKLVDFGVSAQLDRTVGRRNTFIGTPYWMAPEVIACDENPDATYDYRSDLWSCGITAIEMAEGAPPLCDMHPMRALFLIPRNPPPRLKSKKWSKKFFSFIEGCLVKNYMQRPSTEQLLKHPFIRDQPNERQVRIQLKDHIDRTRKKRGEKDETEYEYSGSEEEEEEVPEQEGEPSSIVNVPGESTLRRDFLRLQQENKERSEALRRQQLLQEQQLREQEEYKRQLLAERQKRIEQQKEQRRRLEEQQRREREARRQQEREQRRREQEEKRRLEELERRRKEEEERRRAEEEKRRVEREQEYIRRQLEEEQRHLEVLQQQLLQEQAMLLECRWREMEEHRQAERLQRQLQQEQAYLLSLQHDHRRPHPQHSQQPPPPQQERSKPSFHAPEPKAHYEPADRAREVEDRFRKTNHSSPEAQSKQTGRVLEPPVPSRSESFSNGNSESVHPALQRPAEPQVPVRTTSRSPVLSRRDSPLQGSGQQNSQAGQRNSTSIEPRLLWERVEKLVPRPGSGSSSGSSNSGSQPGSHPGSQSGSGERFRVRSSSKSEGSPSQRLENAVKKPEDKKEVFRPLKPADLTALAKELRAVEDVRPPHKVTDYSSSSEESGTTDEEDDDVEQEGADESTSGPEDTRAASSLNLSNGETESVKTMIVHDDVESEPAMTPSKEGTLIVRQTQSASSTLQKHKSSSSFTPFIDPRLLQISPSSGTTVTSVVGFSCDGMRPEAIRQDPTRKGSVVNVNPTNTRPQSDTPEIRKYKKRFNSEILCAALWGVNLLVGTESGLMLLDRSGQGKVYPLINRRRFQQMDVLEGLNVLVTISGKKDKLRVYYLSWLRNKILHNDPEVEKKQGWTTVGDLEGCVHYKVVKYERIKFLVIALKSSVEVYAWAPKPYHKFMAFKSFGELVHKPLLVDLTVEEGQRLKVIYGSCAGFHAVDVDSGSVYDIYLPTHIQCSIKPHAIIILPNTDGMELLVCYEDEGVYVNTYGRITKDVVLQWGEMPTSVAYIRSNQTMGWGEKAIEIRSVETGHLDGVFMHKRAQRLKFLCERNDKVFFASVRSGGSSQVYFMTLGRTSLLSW
BDNF/NT-3 growth factors receptor (Homo sapiens), sequence (Q16620 32-822 limits assumed): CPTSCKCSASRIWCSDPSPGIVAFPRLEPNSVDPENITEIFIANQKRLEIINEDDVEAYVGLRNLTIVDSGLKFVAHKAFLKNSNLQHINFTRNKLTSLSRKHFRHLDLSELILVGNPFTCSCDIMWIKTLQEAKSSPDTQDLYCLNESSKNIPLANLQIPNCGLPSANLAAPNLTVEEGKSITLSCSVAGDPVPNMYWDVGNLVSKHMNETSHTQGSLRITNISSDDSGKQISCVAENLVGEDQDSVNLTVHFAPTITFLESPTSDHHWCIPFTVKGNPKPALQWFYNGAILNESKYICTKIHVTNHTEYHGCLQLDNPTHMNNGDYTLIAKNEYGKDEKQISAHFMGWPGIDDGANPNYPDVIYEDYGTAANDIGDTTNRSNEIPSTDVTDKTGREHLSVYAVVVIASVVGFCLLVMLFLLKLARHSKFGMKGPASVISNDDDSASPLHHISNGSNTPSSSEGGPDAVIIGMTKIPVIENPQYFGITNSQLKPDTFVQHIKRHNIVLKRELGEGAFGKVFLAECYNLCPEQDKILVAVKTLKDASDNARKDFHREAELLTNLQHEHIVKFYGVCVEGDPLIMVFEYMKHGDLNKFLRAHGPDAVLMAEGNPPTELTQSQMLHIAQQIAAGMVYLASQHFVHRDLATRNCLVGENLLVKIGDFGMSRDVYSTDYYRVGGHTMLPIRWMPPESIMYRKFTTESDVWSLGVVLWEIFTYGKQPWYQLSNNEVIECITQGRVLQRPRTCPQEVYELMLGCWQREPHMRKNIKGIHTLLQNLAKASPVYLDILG
High affinity nerve growth factor receptor (Homo sapiens), sequence (P04629 33-796 limits assumed): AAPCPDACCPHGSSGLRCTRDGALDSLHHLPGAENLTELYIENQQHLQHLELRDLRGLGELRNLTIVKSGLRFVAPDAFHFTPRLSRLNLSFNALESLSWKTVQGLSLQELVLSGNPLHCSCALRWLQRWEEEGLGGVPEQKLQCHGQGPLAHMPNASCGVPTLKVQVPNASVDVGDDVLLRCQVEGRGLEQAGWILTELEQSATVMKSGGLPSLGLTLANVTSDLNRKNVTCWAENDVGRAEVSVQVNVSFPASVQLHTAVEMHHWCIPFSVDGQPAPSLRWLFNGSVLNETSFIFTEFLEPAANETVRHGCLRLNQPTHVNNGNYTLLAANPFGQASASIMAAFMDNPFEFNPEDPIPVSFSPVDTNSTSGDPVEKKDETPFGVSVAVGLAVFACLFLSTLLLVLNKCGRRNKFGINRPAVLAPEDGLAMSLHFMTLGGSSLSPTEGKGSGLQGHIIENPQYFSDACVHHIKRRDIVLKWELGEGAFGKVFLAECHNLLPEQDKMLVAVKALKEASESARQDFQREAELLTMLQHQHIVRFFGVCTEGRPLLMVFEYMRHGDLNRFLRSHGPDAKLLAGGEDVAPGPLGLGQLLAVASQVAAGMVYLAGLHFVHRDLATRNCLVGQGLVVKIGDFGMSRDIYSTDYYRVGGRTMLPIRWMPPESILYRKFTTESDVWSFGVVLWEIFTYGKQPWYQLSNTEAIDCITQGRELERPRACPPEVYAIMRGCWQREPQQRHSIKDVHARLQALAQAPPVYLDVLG
NT-3 growth factor receptor (Homo sapiens), sequence (Q16288 32-839 limits assumed): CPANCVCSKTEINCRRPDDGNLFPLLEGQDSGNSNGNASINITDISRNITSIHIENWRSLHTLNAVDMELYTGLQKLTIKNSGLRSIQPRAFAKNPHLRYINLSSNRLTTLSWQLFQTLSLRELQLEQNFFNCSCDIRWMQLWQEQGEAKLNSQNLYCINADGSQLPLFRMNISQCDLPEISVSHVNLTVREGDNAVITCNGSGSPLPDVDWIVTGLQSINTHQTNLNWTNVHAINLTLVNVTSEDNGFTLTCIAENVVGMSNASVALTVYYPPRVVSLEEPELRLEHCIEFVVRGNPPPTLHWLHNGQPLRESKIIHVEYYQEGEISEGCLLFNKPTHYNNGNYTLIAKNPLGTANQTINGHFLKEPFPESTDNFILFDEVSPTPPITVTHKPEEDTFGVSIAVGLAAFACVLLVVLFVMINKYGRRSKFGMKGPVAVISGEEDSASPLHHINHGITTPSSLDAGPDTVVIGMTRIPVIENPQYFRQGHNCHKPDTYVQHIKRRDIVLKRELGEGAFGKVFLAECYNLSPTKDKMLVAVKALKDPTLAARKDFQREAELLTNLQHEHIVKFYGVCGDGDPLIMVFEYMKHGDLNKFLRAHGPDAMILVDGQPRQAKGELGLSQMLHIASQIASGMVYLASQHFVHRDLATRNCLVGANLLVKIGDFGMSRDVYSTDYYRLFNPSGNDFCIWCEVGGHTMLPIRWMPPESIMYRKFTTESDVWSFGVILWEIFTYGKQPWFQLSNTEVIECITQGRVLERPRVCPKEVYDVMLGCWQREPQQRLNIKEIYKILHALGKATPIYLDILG

`CNC(=O)c1ncccc1Nc1nc(Nc2cc3c(cc2OC)CCCN3C(=O)CN(C)C)nc2[nH]ccc12`: the inhibition in experiment [1] is 6.12%; in experiment [2], 3.17%; in [3], 5.34%; in experiment [4], 2.2%; in experiment [5], 5.36%; in experiment [6] it was 3.73%. Moreover, the inhibition was 1.5% in [7]; -3.3% in [8]; 35.2% in [9]; 2.64% in experiment [10]; 6.59% in experiment [11]; 3.79% in experiment [12]. The inhibition came to 8.73% in [13]; 2.36% in [14]; 4.16% in [15]; 7.25% in experiment [16]; 4.81% in experiment [17]; 1.56% in experiment [18]. Moreover, the inhibition worked out at 4.18% in experiment [19] and 4.22% in [20].

Consider `CC1(C)CC(n2cnc(-c3ccc(F)cc3)c2-c2ccnc(N)n2)CC(C)(C)N1`, for which the inhibition in experiment [1] amounted to 0.77%; in experiment [2], 1.16%; in [3] it was 2.03%; in [4] it was 0.21%; in [5] it was 2.79%; in experiment [6], 0.09%. Also, the inhibition in experiment [7] was 0.75%; in experiment [8], 1%; in experiment [9], 1.53%; in experiment [10], -0.03%; in [11] it was 4.57%; in experiment [12] it was 3.04%. Besides, the inhibition in experiment [13] is -0.43%; in experiment [14], -0.39%; in experiment [15] it was -1.87%; in [16], 1.32%; in experiment [17] it was 6.74%; in experiment [18] it was 1.36%. For the same compound, the inhibition in [19] turned out to be 2.09%; in [20], 2.07%.

`COc1ccccc1-c1cc(/C=C2\C(=O)Nc3ncc(Br)cc32)cc(Br)c1O`: the inhibition is 61.7% in [1]; 38.7% in experiment [2]; 89.2% in [3]; 41.7% in experiment [4]; 93.9% in experiment [5]; 3.05% in [6]. Further, the inhibition in experiment [7] was 6.65%; in experiment [8], -5.9%; in experiment [9] it was 9.88%; in [10], 13.4%; in experiment [11], 93%; in [12], 12.4%. Besides, the inhibition in experiment [13] amounted to 57.2%; in experiment [14] it was 7.31%; in [15], 87.5%; in experiment [16], 5.49%; in experiment [17] it was 5.99%; in experiment [18], 0.42%. The inhibition was 5.34% in experiment [19] and 5.7% in experiment [20].

Regarding `COC(=O)Nc1nc2ccc(Oc3ccc(NC(=O)Nc4cc(C(F)(F)F)ccc4F)cc3)cc2s1`, the inhibition was found to be 81.5% in experiment [1]; 24.9% in [2]; 61% in experiment [3]; 25.7% in [4]; 88.5% in experiment [5]; 1.96% in experiment [6]. The inhibition in experiment [7] is 2.35%; in experiment [8], -0.09%; in [9], 9.84%; in [10], 1.12%; in experiment [11], 7.02%; in [12] it was 5.4%. The inhibition is 30.8% in experiment [13]; 9.05% in experiment [14]; 50.4% in [15]; 24.5% in [16]; 55.4% in experiment [17]; 10.7% in experiment [18]. For the same compound, the inhibition in experiment [19] came to 28.6%; in experiment [20], 2.18%.
